Results filed as inconclusive are left out. Calls of active or inactive are those of the source. The call rests on the fitted dose curve; in most records, active means well fitted curve in either direction with a large enough effect; inconclusive means small, poorly fitted or top-dose-only effect; inactive means flat fitted curve, though single readings scatter.
Molecular target: Neuropeptide S receptor (Homo sapiens) (UniProt Q6W5P4)
Assay: Confirmation Concentration-Response Assay for Antagonists of the Neuropeptide S Receptor: Robust Characterization of cAMP Signal Transduction
Details: CHO-NPSR cells, NPS-stimulated cAMP TR-FRET
Text: NIH Chemical Genomics Center [NCGC] NIH Molecular Libraries Probe Production centers Network [MLPCN] MLPCN Grant: X01-DA026210-01 Assay Submitter (PI): Heilig, Markus Alexander NCGC Assay Overview: Neuropeptide S receptor (NPSR), previously known as GPR154, is a recently de-orphanized G protein coupled receptor. Its endogenous ligand is the 20 amino acids peptide Neuropeptide S (NPS). […] NPS and its receptor are found in various tissues. Specifically they are highly expressed in brain areas that have been implicated in modulation of arousal, stress and anxiety. Central administration of NPS in mice produces an unusual profile of activity by inducing wakefulness and arousal, while at the same time suppressing anxiety. Therefore, NPSR may represent a novel drug target for the treatment of sleep and anxiety disorders. To identify NPSR antagonists, we developed a cell-based cAMP assay. NPS can stimulate the production of cAMP in Chinese hamster ovary cells stably expressing NPS receptor. This change in intracellular cAMP level can be detected by a homogeneous LANCE cAMP assay based on the TR-FRET (time resolved fluorescence resonance energy transfer) between a europium-labeled cAMP tracer complex and a cAMP-specific antibody labeled with Alexa Fluor 647. The europium-labeled cAMP tracer complex is formed by the tight interaction between Biotin-cAMP (b-cAMP) and streptavidin labeled with Europium-W8044 chelate (Eu-SA). Light pulse at 320 nm excites the europium of the cAMP tracer and the energy emitted is transferred to the Alexa molecule bound to the cAMP antibody, generating a TR-FRET signal at 665 nm. Residual energy from the europium will produce a light at 620 nm. The native unlabeled cAMP from cell lysates competes with the europium-cAMP tracer for antibody binding and reversely reduces the emission signal of Alexa by interrupting FRET between the two labeled molecules. Both emission signals from the FRET donor (620 nm) and the acceptor (665 nm) can be detected by a plate reader in the TRF mode. Expression of result in fluorescence ratio (665 nm/620 nm) helps to normalize differences due to cell density and reagent dispensing. This assay was successfully optimized to a 1536-well plate format. Select compounds from the primary screen (AID 1461) were chosen for confirmation based on potency, efficacy, SAR, and activity across other assays in PubChem and at NCGC. Other compounds are analogs of active compounds from the primary screen. This particular assay uses a high density of sampling across concentration-response space to establish more confidence estimates of potency.
NCGC Assay Protocol Summary: A Chinese hamster ovary (CHO) cell line stably expressing the NPS receptor (CHO-NPSR) was obtained from Dr. Heilig lab at NIAAA and maintained in F-12 Kaighn's media (Invitrogen, Carlsbad, CA, 21127) supplemented with 10 % FBS, 100 units/ml penicillin, 100 ug/ml streptomycin and 250 ug/ml geneticin at 37C, 5% CO2 in a humidified atmosphere. Before the assay, aliquots of cells were frozen and stored at -135C. The assay was performed in 1536-well format. Data are reported for both the ratio of the two emission wavelengths, and also for the component 'donor' channel, Em2=620. […] IC50 values were determined from concentration-response data modeled with the standard Hill equation. NPS 1536-well assay protocol: (1) Fresh or frozen CHO-NPSR cells were suspended in F-12 Kaighn's media supplemented with 10 % FBS, 100 units/ml penicillin and 100 ug/ml streptomycin. Cells were plated at 4 ul/well (1200 cells) to white, tissue culture treated 1536-well plates, and then cultured at 37C, 5 % CO2 for 16 to 30 hours. (2) Add 23 nl/well of compound in DMSO solution. The final titration for each compound was between 0.6 nM and 46 uM. […]

Chain of Neuropeptide S receptor (Homo sapiens) (Q6W5P4 whole entry, looked up): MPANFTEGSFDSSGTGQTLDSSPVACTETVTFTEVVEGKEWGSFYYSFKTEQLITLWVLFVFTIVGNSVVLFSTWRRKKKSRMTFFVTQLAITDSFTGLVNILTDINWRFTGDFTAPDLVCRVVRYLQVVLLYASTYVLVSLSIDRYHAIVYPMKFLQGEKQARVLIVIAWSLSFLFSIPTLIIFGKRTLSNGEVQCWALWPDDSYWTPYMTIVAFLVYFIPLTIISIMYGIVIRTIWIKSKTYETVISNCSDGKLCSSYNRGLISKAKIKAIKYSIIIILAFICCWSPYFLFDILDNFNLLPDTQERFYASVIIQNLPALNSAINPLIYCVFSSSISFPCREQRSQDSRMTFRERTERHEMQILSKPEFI

Structure (SMILES) | Potency
Cc1c(P(=S)(c2ccccc2)c2ccccc2)[n+]2ccccc2n1C | 1670 nM (active)
Cc1c(P(=S)(c2ccccc2)c2ccccc2)[n+]2ccccc2n1Cc1ccccc1 | 1250 nM (active)
Cc1c(P(=S)(c2ccccc2)c2ccccc2)[n+]2ccccc2n1CCCc1ccccc1 | 106 nM (active)
Cc1c(P(=S)(c2ccccc2)c2ccccc2)[n+]2ccccc2n1CCc1ccccc1 | 2100 nM (active)
Cc1c(P(=S)(c2ccccc2)c2ccccc2)[n+]2ccccc2n1CCCCc1ccccc1 | 1.1 nM (active)
Cc1c(P(=S)(c2ccccc2)c2ccccc2)[n+]2ccccc2n1CCCCCc1ccccc1 | 705 nM (active)
Cc1c(P(=S)(c2ccccc2)c2ccccc2)[n+]2ccccc2n1C/C=C/c1ccccc1 | 44.5 nM (active)
Cc1nc2ccccn2c1P(=S)(c1ccccc1)c1ccccc1 | 17700 nM (active)

Source: PubChem BioAssay AID434936 (National Center for Advancing Translational Sciences (NCATS), 2010)
